For seven compounds, Potency and outcome results are on record in PubChem BioAssay (Tox21).

Records with an inconclusive call do not appear. Activity calls are given as the source filed them. Unless noted, the call rests on the fitted dose curve; in most records, active means well fitted curve in the direction sought with a large enough effect in the repeat runs; inconclusive means weak or mixed curves; inactive means no such curve, though single readings can be large; an effect the other way counts as inactive or inconclusive.

Experiment [1] can be described thus: qHTS assay to identify small molecule agonists of the peroxisome proliferator-activated receptor delta (PPARd) signaling pathway - cell viability counter screen (AID 743211). Further: nearly all actives have a fitted effect of over 55% in size. The method, boiled down: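 PPARd-bla HEK293H cells (UAS-beta-lactamase reporter) were treated with compounds for 17 h at 37 C. Viability was then read in the same wells by CellTiter-Glo luminescence after 30 min at room temperature.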

Experiment [2] is described as follows: qHTS assay to identify small molecule antagonists of the peroxisome proliferator-activated receptor delta (PPARd) signaling pathway - cell viability counter screen (AID 743213). Further: nearly all actives have a fitted effect of over 50% in size. The method, boiled down: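 Luminescence from CellTiter-Glo, added after the bla read and incubated 30 min at room temperature, gives viability of HEK293H PPARd-bla cells exposed to compounds for 17 h at 37 C with 300 nM L165041.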
A general note: Quantitative high-throughput screening tests each substance at several concentrations.

Experiment [3] is described as follows: qHTS assay to identify small molecule agonists of the farnesoid-X-receptor (FXR) signaling pathway - cell viability counter screen (AID 743218). Further: nearly all actives have a fitted effect of over 45% in size. The method, boiled down: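 Luminescence from CellTiter-Glo, read after 30 min at RT, reports viability of GeneBLAzer FXR-UAS-bla HEK 293T cells treated 16 h with compounds in the wells used for the beta-lactamase reporter.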

The nature of experiment [4]: qHTS assay to identify small molecule antagonists of the farnesoid-X-receptor (FXR) signaling pathway - cell viability counter screen (AID 743221; active means well fitted cell-killing curve with a large enough effect in the repeat runs, not every such curve was filed as active; further: nearly all actives have a fitted effect of over 50% in size). The method, boiled down:
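FXR-UAS-bla HEK 293T cells were treated with test compounds plus chenodeoxycholic acid (50 uM final) for 16 h at 37 C. Cell viability in the same wells was then read as CellTiter-Glo luminescence after 30 min at room temperature.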

Experiment [5] has as its target Vitamin D3 receptor (Homo sapiens) (UniProt P11473). As to the kind of experiment: qHTS assay to identify small molecule agonists of the vitamin D receptor (VDR) signaling pathway (AID 743222; calls by dose curve). The method, boiled down:
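Beta-lactamase reporter readout (LiveBLAzer B/G FRET, 2 h RT) in VDR-bla cells after 16 h compound treatment at 37C, 5% CO2; cells pre-incubated 4 h before pin transfer of DMSO solutions.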

Experiment [6] has the same target. As to the kind of experiment: qHTS assay to identify small molecule antagonists of the vitamin D receptor (VDR) signaling pathway (AID 743223; active means well fitted inhibition curve with a large enough effect in the signal ratio in the repeat runs, not every such curve was filed as active; the % refers to the signal ratio). The essentials: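 VDR-bla cells were plated, incubated 4 h at 37C, then given compound and 1alpha,25-dihydroxyvitamin D3 (3 nM final). After 16 h at 37C, LiveBLAzer B/G FRET substrate was added for 2 h at room temperature and fluorescence read.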

Experiment [7] is described as follows: qHTS assay to identify small molecule agonists of the vitamin D receptor (VDR) signaling pathway - cell viability counter screen (AID 743224). Further: series mostly up to about 63 µM; nearly all actives have a fitted effect of over 50% in size. The essentials: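 Cytotoxicity counter screen: VDR-bla cells, 16 h compound exposure at 37C, 5% CO2; CellTiter-Glo luminescence, 30 min RT, same wells as bla read.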
Experiment [8] can be described thus: qHTS assay to identify small molecule antagonists of the vitamin D receptor (VDR) signaling pathway - cell viability counter screen (AID 743225). Further: nearly all actives have a fitted effect of over 50% in size. The method, boiled down:
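VDR-bla HEK 293T cells, 4 h pre-incubation at 37C, then compound plus 1-alpha,25-dihydroxyvitamin D3 (3 nM final) for 16 h. After the beta-lactamase FRET read, CellTiter-Glo was added to the same wells; luminescence after 30 min at room temperature.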

Experiment [9] is described as follows: qHTS assay to identify small molecule agonists of the NFkB signaling pathway - cell viability counter screen (AID 1159515; calls by dose curve; further: series mostly up to about 61 µM; nearly all actives have a fitted effect of over 55% in size). The essentials: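 ME-180 NFkB-bla cells, 2,000/well; overnight attach; compound 5 hr, 37 C/5% CO2; LiveBLAzer substrate 1.5 hr RT; then CellTiter-Glo in same wells, 30 min RT, luminescence read.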
Experiment [10] in a line: qHTS assay to identify small molecule agonists of the endoplasmic reticulum stress response signaling pathway (AID 1159516; active means well fitted activation curve with a large enough effect in the signal ratio in the repeat runs, not every such curve was filed as active; the % refers to the signal ratio; further: potency means the concentration at half of the fitted maximal effect). The method, boiled down:
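HeLa ESRE-bla reporter line; cpd 5 h, 37 C/5% CO2; LiveBLAzer B/G FRET substrate 2 h RT; ex 405, em 460/530 nm.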

The nature of experiment [11]: qHTS assay to identify small molecule agonists of the endoplasmic reticulum stress response signaling pathway - cell viability counter screen (AID 1159517; calls by dose curve). The method, boiled down: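 Steps: seed 1,500 ESRE-bla HeLa cells per well; incubate overnight at 37 C, 5% CO2; add compounds in DMSO for 5 hr; run FRET substrate 2 hr RT; add CellTiter-Glo, wait 30 min, read luminescence.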

A short description of experiment [12]: qHTS assay to identify small molecule antagonists of the retinoid-related orphan receptor gamma (ROR-gamma) signaling pathway - cell viability counter screen (AID 1159520). Further: nearly all actives have a fitted effect of over 50% in size. The essentials: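 Tet-on ROR gamma CHO cells were given compounds for 2 hr, then doxycycline hyclate at 1 uM final, and incubated 16 hr at 37 C. Viability was measured as ATP content by CellTiter-Glo luminescence.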

Experiment [13] concerns the target Nuclear receptor ROR-gamma (Homo sapiens) (UniProt P51449). As to the kind of experiment: qHTS assay to identify small molecule antagonists of the retinoid-related orphan receptor gamma (ROR-gamma) signaling pathway (AID 1159521). The method, boiled down: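 Tet-on RORγ CHO cells carrying a ROR response element–luciferase reporter were pretreated with compounds for 2 h, then induced with 1 uM (final) doxycycline hyclate for 16 h at 37 C. Antagonism was read as decreased ONE-Glo luminescence.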

A short description of experiment [14]: qHTS assay to identify small molecule agonists of the AP-1 signaling pathway - cell viability counter screen (AID 1159525; calls by dose curve; further: nearly all actives have a fitted effect of over 55% in size). The essentials: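 Same-well cytotoxicity counter screen of the Tox21 10K library in ME-180 cells. The readout is ATP-dependent luminescence after 5 h compound treatment. Data are normalised to DMSO and tetra n-octyl ammonium bromide controls.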

A short description of experiment [15]: qHTS assay to identify small molecule agonists of the AP-1 signaling pathway (AID 1159526; calls by dose curve).
Experiment [16] deals with Retinoic acid receptor RXR-alpha (Homo sapiens) (UniProt P19793). The experiment is described as follows: qHTS assay to identify small molecule agonists of the RXR signaling pathway (AID 1159527; calls by dose curve; further: nearly all actives have a fitted effect of over 35% in size). The essentials:
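GeneBLAzer RXR-alpha-UAS-bla HEK 293T cells in medium with 2% charcoal-stripped FBS, pre-incubated 5 hr at 37 C, then exposed to compounds 16 hr. Beta-lactamase reporter read by FRET substrate, 2 hr room temperature, 460/530 nm emission.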

Experiment [17] concerns the target Peroxisome proliferator-activated receptor delta (Homo sapiens) (UniProt Q03181). The experiment is described as follows: qHTS assay to identify small molecule agonists of the peroxisome proliferator-activated receptor delta (PPARd) signaling pathway (AID 743212; calls by dose curve). The method, boiled down:
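Read-out: beta-lactamase FRET fluorescence after 2 h room-temperature incubation with LiveBLAzer B/G substrate. Cells were HEK293H carrying a UAS-bla reporter for PPARd, treated at 37 C with DMSO-dissolved compounds.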

For experiment [18] the target is unchanged. The experiment is described as follows: qHTS assay to identify small molecule antagonists of the peroxisome proliferator-activated receptor delta (PPARd) signaling pathway (AID 743215; active means well fitted inhibition curve with a large enough effect in the signal ratio in the repeat runs, not every such curve was filed as active; the % refers to the signal ratio;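 further: cells stimulated with agonist L165041 at 300 nM final during compound exposure; series mostly up to about 62 µM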). The method, boiled down: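 HEK293H GeneBLAzer PPARd UAS-bla reporter cells; cpd + L165041 300 nM final, 17 h 37 C; LiveBLAzer B/G FRET substrate 2 h RT; fluorescence intensity read-out. Antagonist mode.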

In experiment [19] the target is Bile acid receptor (Homo sapiens) (UniProt Q96RI1). The experiment is described as follows: qHTS assay to identify small molecule antagonists of the farnesoid-X-receptor (FXR) signaling pathway (AID 743217; active means well fitted inhibition curve with a large enough effect in the signal ratio in the repeat runs, not every such curve was filed as active; the % refers to the signal ratio). The essentials: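 Read-out: beta-lactamase FRET fluorescence (LiveBLAzer B/G substrate, 2 h, room temperature) in GeneBLAzer FXR-UAS-bla HEK 293T cells. Compounds were co-dosed with 50 uM chenodeoxycholic acid (final) and incubated 16 h at 37 °C.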

Experiment [20] shares this target. The experiment is described as follows: qHTS assay to identify small molecule agonists of the farnesoid-X-receptor (FXR) signaling pathway (AID 743220; active means well fitted activation curve with a large enough effect in the signal ratio in the repeat runs, not every such curve was filed as active; the % refers to the signal ratio). The essentials:
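FXR-UAS-bla HEK 293T cells carrying a UAS-driven beta-lactamase reporter were plated for 5 h at 37C/5% CO2, then exposed to DMSO-dissolved Tox21 10K compounds for 16 h at 37C. A LiveBLAzer B/G FRET substrate was loaded for 2 h at room temperature before fluorescence reading.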

Sequence of Peroxisome proliferator-activated receptor delta (Homo sapiens) (Q03181 whole entry, looked up): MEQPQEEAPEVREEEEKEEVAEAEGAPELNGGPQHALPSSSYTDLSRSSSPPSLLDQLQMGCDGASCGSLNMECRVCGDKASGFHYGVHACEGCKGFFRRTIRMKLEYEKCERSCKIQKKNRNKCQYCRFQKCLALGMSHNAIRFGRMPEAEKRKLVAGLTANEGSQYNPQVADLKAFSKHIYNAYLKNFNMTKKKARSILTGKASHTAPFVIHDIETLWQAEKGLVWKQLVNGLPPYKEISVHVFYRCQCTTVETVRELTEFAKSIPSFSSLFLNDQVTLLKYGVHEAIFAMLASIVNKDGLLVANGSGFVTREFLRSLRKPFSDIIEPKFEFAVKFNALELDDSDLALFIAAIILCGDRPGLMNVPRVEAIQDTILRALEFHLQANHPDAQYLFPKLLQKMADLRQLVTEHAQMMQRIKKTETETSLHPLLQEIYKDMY
Sequence of Retinoic acid receptor RXR-alpha (Homo sapiens) (P19793 whole entry, looked up): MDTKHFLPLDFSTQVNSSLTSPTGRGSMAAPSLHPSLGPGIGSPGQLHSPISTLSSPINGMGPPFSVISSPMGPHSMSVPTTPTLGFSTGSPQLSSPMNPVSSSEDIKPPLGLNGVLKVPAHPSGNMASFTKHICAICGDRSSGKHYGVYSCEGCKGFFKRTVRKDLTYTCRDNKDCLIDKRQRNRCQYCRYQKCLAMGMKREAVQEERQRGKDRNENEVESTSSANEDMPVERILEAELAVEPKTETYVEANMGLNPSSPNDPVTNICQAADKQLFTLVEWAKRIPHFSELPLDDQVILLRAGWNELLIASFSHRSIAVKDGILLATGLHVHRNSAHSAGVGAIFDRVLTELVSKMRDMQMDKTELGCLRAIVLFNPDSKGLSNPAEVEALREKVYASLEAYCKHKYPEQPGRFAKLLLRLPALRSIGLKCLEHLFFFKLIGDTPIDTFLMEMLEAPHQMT
Sequence of Bile acid receptor (Homo sapiens) (Q96RI1 whole entry, looked up): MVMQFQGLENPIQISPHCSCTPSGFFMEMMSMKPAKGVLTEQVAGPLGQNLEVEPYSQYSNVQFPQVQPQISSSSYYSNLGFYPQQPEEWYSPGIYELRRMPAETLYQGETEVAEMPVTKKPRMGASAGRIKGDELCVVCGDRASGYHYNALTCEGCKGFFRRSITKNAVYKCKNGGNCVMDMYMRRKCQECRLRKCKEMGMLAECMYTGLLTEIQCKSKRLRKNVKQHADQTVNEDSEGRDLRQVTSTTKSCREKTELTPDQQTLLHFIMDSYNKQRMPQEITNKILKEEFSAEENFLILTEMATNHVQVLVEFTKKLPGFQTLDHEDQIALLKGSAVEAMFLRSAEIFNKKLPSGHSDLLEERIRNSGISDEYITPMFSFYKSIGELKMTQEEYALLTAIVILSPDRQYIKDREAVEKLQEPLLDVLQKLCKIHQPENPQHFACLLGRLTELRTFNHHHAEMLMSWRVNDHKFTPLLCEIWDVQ
Sequence of Vitamin D3 receptor (Homo sapiens) (P11473 whole entry, looked up): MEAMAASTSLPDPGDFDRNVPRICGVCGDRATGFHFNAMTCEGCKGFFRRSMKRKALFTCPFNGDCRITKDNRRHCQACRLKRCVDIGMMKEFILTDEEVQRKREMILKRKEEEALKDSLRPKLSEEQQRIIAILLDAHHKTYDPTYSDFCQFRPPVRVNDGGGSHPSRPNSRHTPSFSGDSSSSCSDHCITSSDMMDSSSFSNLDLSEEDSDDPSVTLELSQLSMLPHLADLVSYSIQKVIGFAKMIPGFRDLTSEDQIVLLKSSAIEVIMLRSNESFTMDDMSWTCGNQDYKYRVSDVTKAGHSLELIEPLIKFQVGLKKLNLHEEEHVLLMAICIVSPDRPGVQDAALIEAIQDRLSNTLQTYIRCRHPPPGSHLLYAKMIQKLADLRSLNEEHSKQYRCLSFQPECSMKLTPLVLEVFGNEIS

For the compound `c1ccc2c(c1)-c1cccc3cccc-2c13`, the Potency result in experiment [1], in experiment [2], in experiment [3], in experiment [4], in experiment [6] and in [7] was “inactive” in each case. The Potency result in [8], in [9], in experiment [11], in experiment [12], in experiment [13] and in experiment [14] was “inactive” throughout. Besides, the Potency result in [15] and in [16] was “inactive” in each case. In addition, the outcome in experiment [5] was inactive. Further, the Potency in [10] is 49 µM (active).
As to `CON(C)C(=O)Nc1ccc(Cl)cc1`, the Potency result in experiment [1], in [2], in [18], in experiment [19], in experiment [3] and in experiment [6] was “inactive” each time. Further, the Potency entry in experiment [7], in experiment [9], in [10], in [11], in [12] and in [13] was “inactive” each time. Besides, the Potency result in [14], in experiment [15] and in [16] was “inactive” each time. For the same compound, the outcome in experiment [17], in experiment [20] and in experiment [5] was inactive.
Regarding `CCCCCCCCCCCCN(C)C`, the Potency result in experiment [1], in experiment [2], in experiment [18], in experiment [19], in experiment [3] and in experiment [4] was “inactive” in each case. Besides, the Potency entry in [6], in experiment [7], in experiment [9], in [10], in experiment [11] and in [12] was “inactive” each time. Moreover, the Potency entry in [13], in [14], in [15] and in [16] was “inactive” throughout. Further, the call in experiment [17], in experiment [20] and in [5] was inactive.
For `CC(C)(c1ccccc1)c1cc(-n2nc3ccccc3n2)c(O)c(C(C)(C)c2ccccc2)c1`, the Potency entry in experiment [1], in experiment [2], in [18], in experiment [3], in experiment [4] and in experiment [6] was “inactive” each time. Besides, the Potency result in [7], in [8], in experiment [9], in [10], in experiment [11] and in experiment [12] was “inactive” each time. The Potency result in [13], in [14], in experiment [15] and in experiment [16] was “inactive” in each case. The result in experiment [17] and in [5] was inactive.
In the case of `C[N+]1(CCF)[C@@H]2CC[C@H]1CC(OC(=O)C(O)(c1ccccc1)c1ccccc1)C2` (stereo not given in full), the Potency result in experiment [1], in [2], in experiment [18], in [19], in experiment [3] and in experiment [4] was “inactive” in each case. For the same compound, the Potency entry in [6], in [7], in experiment [8], in [9], in [10] and in experiment [11] was “inactive” in each case. In addition, the Potency result in [12], in experiment [13], in experiment [14], in [15] and in experiment [16] was “inactive” throughout. Besides, the outcome in [17], in experiment [20] and in [5] was inactive.
On to `CCCC[P+](CC)(CCCC)CCCC` (tested in a mixture with another compound), for which the Potency entry in experiment [1], in [2], in experiment [3], in experiment [4], in experiment [6] and in experiment [7] was “inactive” each time. The Potency result in experiment [8], in experiment [9], in experiment [10], in experiment [11], in experiment [12] and in [13] was “inactive” each time. The Potency entry in experiment [14], in [15] and in experiment [16] was “inactive” in each case. The outcome in experiment [5] was inactive.
Turning to `O=C=NC1CCCCC1`, the Potency entry in experiment [1], in [18], in experiment [19], in [4], in experiment [6] and in experiment [7] was “inactive” throughout. Besides, the Potency result in experiment [8], in experiment [9], in experiment [10], in [11], in experiment [12] and in experiment [13] was “inactive” each time. The Potency result in experiment [14], in [15] and in experiment [16] was “inactive” each time. The result in experiment [17], in [20] and in experiment [5] was inactive.
